Coupling enz: qHTS Assay for Inhibitors of Fructose-1,6-bisphosphate Aldolase from Giardia Lamblia: Coupling assay counterscreen; coupling enzyme system counterscreen, AmpLite Red fluorescence; activity change, negative = inhibition, % at 58.2 µM, hits read low; 290,000 tested, 0.67% active; in the data active = activity change below about -30%
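Compounds tested against the coupling enzymes alone at 57.5 uM final; readout was AmpLite Red fluorescence (525/598 nm) after 20 min at RT.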
GoLoco inh red: qHTS Assay for Inhibitors of RGS12 GoLoco Motif Activity (Red Fluorophore) | Guanine nucleotide-binding protein G(i) subunit alpha-1 (Homo sapiens), P63096 | Gai1:RGS12 GoLoco peptide FP, rhodamine, 10 min | Potency, µM (highest dose often 61.6 µM), inactives show at the highest dose activity, negative = inhibition, actives largely listed as inhibitors | 230,000 tested, 0.44% active | AID 880, 2007; active = well fitted inhibition curve with a large enough effect, not every such curve was filed as active; inactive = no such curve, though single readings can be large or run the other way; note: potency is the fitted concentration of half-maximal effect; nearly all actives have a fitted effect of over 30% in size
Target sequence (P63096 whole entry, looked up): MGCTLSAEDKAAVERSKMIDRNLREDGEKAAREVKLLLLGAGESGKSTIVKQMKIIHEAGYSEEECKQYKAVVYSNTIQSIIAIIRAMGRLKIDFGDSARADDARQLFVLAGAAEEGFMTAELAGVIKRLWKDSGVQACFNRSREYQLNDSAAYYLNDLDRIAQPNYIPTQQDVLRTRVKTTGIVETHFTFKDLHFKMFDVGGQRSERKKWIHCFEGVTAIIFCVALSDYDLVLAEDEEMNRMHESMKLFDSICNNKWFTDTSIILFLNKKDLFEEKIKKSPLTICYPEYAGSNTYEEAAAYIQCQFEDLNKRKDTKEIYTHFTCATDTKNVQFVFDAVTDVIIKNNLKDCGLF
ALDH1A1 block: qHTS Assay for Inhibitors of Aldehyde Dehydrogenase 1 (ALDH1A1) | Aldehyde dehydrogenase 1A1 (Homo sapiens), P00352 | Purified ALDH1A1, NADH fluorescence, propionaldehyde substrate | Potency, µM (doses to about 75.3 µM), inactives show top-dose activity, negative = inhibition, usual class: inhibitors | 220,000 tested, 7.3% active | AID 1030, 2008; active = well fitted inhibition curve with a large enough effect, not every such curve was filed as active; inconclusive = small, poorly fitted or top-dose-only effect, or another doubt; inactive = no such curve, though single readings can be large or run the other way;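 note: potency is the fitted concentration of half-maximal effect; plate controls were no enzyme wells and a reference inhibitor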
Sfp PPTase inh: qHTS Assay for Inhibitors of Bacillus subtilis Sfp phosphopantetheinyl transferase (PPTase). 4'-phosphopantetheinyl transferase ffp (Bacillus subtilis), Q9F4F7. AID 1490, 2009. Biochemical Sfp PPTase activity, qHTS. 310,000 tested, 3.5% active. Potency, µM, without a hit: largest response in the series, negative = inhibition, most hits filed as inhibitors;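 note: the enzyme is Sfp with the accession as filed and its product quenches rhodamine fluorescence; potency is the fitted concentration of half-maximal effect; 0% = enzyme reaction without inhibitor and -100% = no enzyme wells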
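Fluorescence-quenching assay: 15 nM Sfp-PPTase preincubated 15 min at room temperature with compound, then 5 uM rhodamine-CoA and 12.5 uM BHQ-2-labelled YbbR peptide added. Fluorescence (ex 525/em 598 nm) read at start and after 30 min; difference gives rate.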
NPSR antagonist: qHTS Assay for Antagonists of the Neuropeptide S Receptor: cAMP Signal Transduction; AID 1461, 2008; 220,000 tested, 1% active; Q6W5P4; Potency, µM (series often up to 38.3 µM), inactives show at the top dose activity change, negative = inhibition, usual class: inhibitors; CHO-NPSR cells, cAMP TR-FRET, antagonist mode; note: potency is the fitted concentration of half-maximal effect; nearly all actives have a fitted effect of over 50% in size
Target sequence (Q6W5P4 whole entry, looked up): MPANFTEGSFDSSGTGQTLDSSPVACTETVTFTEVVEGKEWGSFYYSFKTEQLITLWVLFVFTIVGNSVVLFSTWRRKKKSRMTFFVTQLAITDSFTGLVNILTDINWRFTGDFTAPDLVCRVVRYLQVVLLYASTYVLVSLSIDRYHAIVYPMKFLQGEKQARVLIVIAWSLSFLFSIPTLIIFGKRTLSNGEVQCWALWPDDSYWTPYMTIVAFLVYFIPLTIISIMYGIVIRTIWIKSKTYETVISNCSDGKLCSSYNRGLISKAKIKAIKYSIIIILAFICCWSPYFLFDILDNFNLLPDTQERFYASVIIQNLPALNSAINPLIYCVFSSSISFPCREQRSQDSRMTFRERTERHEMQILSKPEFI
JMJD2E inh: qHTS Assay for Inhibitors of Human Jumonji Domain Containing 2E (JMJD2E); Potency, µM (highest dose often 57.1 µM), for inactives: at the highest dose activity change, negative = inhibition, most hits filed as inhibitors; Lysine-specific demethylase 4E (Homo sapiens), B2RXH2; JMJD2E catalytic domain, FDH-coupled NADH fluorescence (FDH is formaldehyde dehydrogenase); 230,000 tested, 1.6% active; active = well fitted inhibition curve with a large enough effect, not every such curve was filed as active; inconclusive = small, poorly fitted or top-dose-only effect, or another doubt; inactive = no such curve, though single readings can be large or run the other way;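 note: potency is the fitted concentration of half-maximal effect; 0% = wells with enzyme and -100% = buffer wells without enzyme; nearly all actives have a fitted effect of over 50% in size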
Numbers without * were called inactive; [ ] = another dose, or the depositor's remark. In the library only some 8.5% were active in any assay of this set; here they are far more common. Unless noted, calls come from the whole dose curve; as a rule, active = well fitted curve in the direction sought with a large enough effect; inconclusive = small, poorly fitted or top-dose-only effect, or another doubt; inactive = no such curve, though single readings can be large; an effect the other way counts as inactive or inconclusive. Unless noted, % is set by controls: 0 for no effect and ±100 for the full control effect.

How did Oc1ccc(C2Oc3cc(O)cc(O)c3CC2O)cc1 (stereo not drawn) do in these assays?
Coupling enz: -1; GoLoco inh red: 14%; ALDH1A1 block: -2%; Sfp PPTase inh: 2%; JMJD2E inh: -9%

Results for Cc1ccc[n+](CC(=O)Nc2c(Cl)cc(Cl)cc2Cl)c1 ?
Coupling enz: -5; GoLoco inh red: -5%; ALDH1A1 block: -6%; Sfp PPTase inh: 20%; NPSR antagonist: -7%; JMJD2E inh: 4%

Results for CN(CCOc1ccc(Cl)cc1)C(=O)C1CCN(C(=O)c2ccc(Cl)cc2)CC1 ?
Sfp PPTase inh: 6%

How did Cc1ccc(NC(=O)NC2=N/C(=C(/C#N)C(=O)N3CCCC3)c3ccccc32)cc1 do in these assays?
Coupling enz: 1; GoLoco inh red: -9%; ALDH1A1 block: 0.63µM*; Sfp PPTase inh: -14%; NPSR antagonist: inconclusive; JMJD2E inh: 5%

Results for COc1ccc2c(c1)c(CC(=O)OCC(=O)O)c(C)n2C(=O)c1ccc(Cl)cc1 ?
Coupling enz: 18; GoLoco inh red: 1%; ALDH1A1 block: 8%; Sfp PPTase inh: inconclusive; NPSR antagonist: -12%; JMJD2E inh: -4%

How did Cc1ccc(C(=O)NNC(=O)CSc2nc(N)cc(N)n2)cc1 do in these assays?
Coupling enz: -2; GoLoco inh red: -2%; ALDH1A1 block: -8%; Sfp PPTase inh: 32µM*; NPSR antagonist: 15%; JMJD2E inh: 1%

What do the screens show for `Cn1ccnc1/C(=N\NC(=O)c1ccccc1)c1cccc([N+](=O)[O-])c1`?
Coupling enz: 2; GoLoco inh red: -1%; ALDH1A1 block: inconclusive; Sfp PPTase inh: 3%; NPSR antagonist: -11%; JMJD2E inh: -5%

How did CCOC(=O)c1c(NC(=O)C(Sc2ccccc2)c2ccccc2)sc(C(N)=O)c1C (stereo not drawn) do in these assays?
Coupling enz: -7; GoLoco inh red: 3%; ALDH1A1 block: 14µM*; Sfp PPTase inh: -7%; NPSR antagonist: inconclusive; JMJD2E inh: 1%

How did Cc1ccc2[nH]c(=O)c(CN(Cc3cccs3)C(=S)NCc3ccco3)cc2c1 do in these assays?
Coupling enz: 0; GoLoco inh red: 10%; ALDH1A1 block: inconclusive; Sfp PPTase inh: 50µM*; NPSR antagonist: -22%; JMJD2E inh: 5%

Results for O=C1CSC(=S)N1/N=C/c1c(F)cccc1F ?
Coupling enz: -1; Sfp PPTase inh: inconclusive

What do the screens show for `CCC1=C2CC[C@H]3C(=O)N(C)C(=O)[C@H]3[C@H]2[C@@]2(C)C(=O)N(CC3CC3)C(=O)N2C1=O`?
Coupling enz: -1; GoLoco inh red: 7%; ALDH1A1 block: 2%; Sfp PPTase inh: 18%; JMJD2E inh: -18%

Results for NC(=O)COc1ccc2oc(=O)cc(-c3cc4ccccc4o3)c2c1 ?
Coupling enz: 1; Sfp PPTase inh: 8%

How did Cc1ccc(C)c(N(CC(=O)Nc2ccccc2C(=O)NCc2ccco2)S(=O)(=O)c2ccccc2)c1 do in these assays?
Coupling enz: -6; GoLoco inh red: 11%; ALDH1A1 block: inconclusive; Sfp PPTase inh: 27%; NPSR antagonist: -7%; JMJD2E inh: 4µM*

Results for COc1ccc(C(C(=O)NC2CCCC2)N(C(=O)c2ccco2)c2cc3c(cc2C(C)=O)OCO3)cc1OC (stereo not drawn) ?
Coupling enz: 1; Sfp PPTase inh: -15%

How did O=C(O)C1CCCCC1C(=O)Nc1ccccc1F (stereo not drawn) do in these assays?
Coupling enz: -6; GoLoco inh red: 13%; ALDH1A1 block: 20µM*; Sfp PPTase inh: 10%; NPSR antagonist: 8%[46.1 µM]; JMJD2E inh: -4%

How did COc1cccc(C(c2sc3nc(C)nn3c2O)N2CCc3ccccc3C2)c1 (stereo not drawn) do in these assays?
Coupling enz: 2; GoLoco inh red: -3%; ALDH1A1 block: inconclusive; Sfp PPTase inh: 32µM*; NPSR antagonist: 5%[46.1 µM]; JMJD2E inh: 7%

Results for S=c1[nH]nc(-c2ccccn2)n1/N=C/c1ccc(Cl)cc1 ?
Coupling enz: 5; GoLoco inh red: 2%; ALDH1A1 block: 0%; Sfp PPTase inh: 11%; NPSR antagonist: 19%; JMJD2E inh: 5%

What do the screens show for `Cc1ccc(S(=O)(=O)Cn2nnnc2C(C(C)C)N2CCSCC2)cc1` (stereo not drawn)?
Coupling enz: -1; GoLoco inh red: 4%; ALDH1A1 block: -4%; Sfp PPTase inh: 9%; NPSR antagonist: -15%[46.1 µM]; JMJD2E inh: -5%

What do the screens show for `CCOC(=O)C1=C(CSc2nc(C)ccc2C#N)OC(N)=C(C#N)C1c1cccc(OC)c1OC` (stereo not drawn)?
Coupling enz: -15; GoLoco inh red: 2%; ALDH1A1 block: 28µM*; Sfp PPTase inh: 14µM*; NPSR antagonist: inconclusive; JMJD2E inh: inconclusive

Results for O=C(CCc1c[nH]c2ccccc12)NCCc1ccc(Cl)cc1 ?
Coupling enz: 0; Sfp PPTase inh: -2%

How did O=C(Cc1ccc(Cl)cc1Cl)OCC(=O)N1CCN(C(=O)c2ccco2)CC1 do in these assays?
Coupling enz: 7; GoLoco inh red: 8%; ALDH1A1 block: 14µM*; Sfp PPTase inh: 14%; NPSR antagonist: 1%; JMJD2E inh: -7%

What do the screens show for `CCC(C)NC(=O)C1(O)c2cc(Br)ccc2NC(=O)N1c1cccc(OC)c1` (stereo not drawn)?
Coupling enz: 0; Sfp PPTase inh: 11%

How did O=C(COC(=O)c1cc(=O)[nH]c(=O)[nH]1)Nc1cccc(S(=O)(=O)N2CCCCC2)c1 do in these assays?
Coupling enz: 0; GoLoco inh red: 6%; ALDH1A1 block: 4%; Sfp PPTase inh: 8%; NPSR antagonist: 28%; JMJD2E inh: -4%

What do the screens show for `C=CCNC(=S)NC(=O)c1csc([N+](=O)[O-])c1`?
Coupling enz: -2; GoLoco inh red: 4%; Sfp PPTase inh: 56µM*; NPSR antagonist: inconclusive; JMJD2E inh: -8%

Results for CCOc1ccccc1N1CCN(c2nc3ccccc3nc2C(C#N)C(=O)OC)CC1 (stereo not drawn) ?
Coupling enz: -17; GoLoco inh red: 1%; ALDH1A1 block: -2%; Sfp PPTase inh: -1%; NPSR antagonist: 2%[46.1 µM]; JMJD2E inh: -6%

How did CNc1ccc(Br)cc(C(=O)/C=C/c2ccc(OC)cc2)c1=O do in these assays?
Coupling enz: -29; GoLoco inh red: 12%; ALDH1A1 block: 28µM*; Sfp PPTase inh: inconclusive; NPSR antagonist: -43%; JMJD2E inh: 25µM*

Bioassay records from PubChem BioAssay.
